High-throughput results from PubChem.
The list is not random: actives were taken first. Their share in the collection is about 15%.
SARS PLpro yeast: blocks SARS-CoV papain-like protease in a yeast assay; AID 485353; Potency, µM (series often up to 32.9 µM), for the others: at the top dose activity, positive = growth rescue, most hits filed as activators; hit rate 0.19% among 330,000; S. cerevisiae expressing SARS-CoV PLpro, growth rescue; calls by dose curve; note: potency is the fitted concentration of half-maximal effect; 0% is about no effect; nearly all actives have a fitted effect of over 55% in size
Sm TGR block: blocks Schistosoma mansoni thioredoxin glutathione reductase | Potency, µM (doses to about 114 µM), for the others: at the highest dose activity change, negative = inhibition, usual class: inhibitors | hit rate 3% among 360,000 | purified TGR, DTNB reduction, TNB absorbance 405 nm; note: potency is the fitted concentration of half-maximal effect; % is set by controls: 0 for no effect and ±100 for the full control effect; nearly all actives have a fitted effect of over 60% in size
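TGR 20 nM + NADPH 100 uM (dispensed conc.), cpd preinc 15 min RT; start with NADPH (500 uM addition) then DTNB (15 mM addition). Kinetic TNB absorbance, 405 nm filter. Four-parameter Hill fit across titration.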
HCV inhibitor: HCV inhibition. Huh7.5.1 HCVcc-Cre infection, luciferase reporter, 44 h. Potency, µM (series often up to 41.8 µM), for inactives: at the top dose activity change, negative = inhibition, actives largely listed as inhibitors. hit rate 3.4% among 340,000. AID 651820; note: potency is the fitted concentration of half-maximal effect; % is set by controls: 0 for no effect and ±100 for the full control effect
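Cells seeded at 1,000/well and cultured 4 h, then compounds added followed by HCVcc-Cre virus (~0.5 moi). After 44 h further culture, luciferase substrate was added, plates held 15 min at room temperature, and luminescence read for 15 sec.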
Pf growth 48h: inhibits P. falciparum growth in the first generation, 48 h; P. falciparum luciferase growth in erythrocytes, 48 h; Potency, µM (doses to about 28.7 µM), for inactives: at the highest dose activity change, negative = inhibition, usual class: inhibitors; hit rate 5.9% among 310,000; AID 504832; note: potency is the fitted concentration of half-maximal effect; % is set by controls: 0 for no effect and ±100 for the full control effect
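First compound was added to culture medium, then infected red cells at 0.1% parasitemia and 2% hematocrit (final). After incubation at 37 C under 5% CO2, luciferase detection reagent was dispensed and light output recorded.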
Pf growth 96h: P. falciparum growth inhibition at 96 hour, primary screen for plastid delayed-death inhibitors; AID 504834; hit rate 6.9% among 320,000; Potency, µM (series often up to 28.7 µM), for the others: top-dose activity change, negative = inhibition, most hits filed as inhibitors; P. falciparum luciferase reporter growth, 96 h; note: potency is the fitted concentration of half-maximal effect; % is set by controls: 0 for no effect and ±100 for the full control effect
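Parasite growth measured via integrated firefly luciferase reporter in P. falciparum. Infected erythrocytes at 2% hematocrit, 0.05% parasitemia final were treated 96 hours at 37 C under 5% CO2, and luminescence was read.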
HCMV inh: human cytomegalovirus inhibition; HFF cells, HCMV-luciferase reporter, 72 h; hits give low values; activity change, negative = inhibition, % at 57.5 µM; hit rate 4.5% among 410,000; AID 1259415; in the data active = activity change below about -60%; inconclusive = no clear call, values can overlap the other calls; inactive = above about -39%; note: % is set by controls: 0 for no effect and ±100 for the full control effect
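Compounds were evaluated in HFFs infected with an HCMV luciferase reporter virus (MOI 1 PFU/cell). Luciferase in lysates collected 72 h post infection served as the replication measure.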
Starred values were filed as active, the others as inactive; ? = inconclusive; nt = no result shown; [ ] = remark or other dose. Unless noted, calls come from the whole dose curve; as a rule, active = well fitted curve in the direction sought with a large enough effect; inconclusive = small, poorly fitted or top-dose-only effect, or another doubt; inactive = no such curve, though single readings can be large; an effect the other way counts as inactive or inconclusive.

SMILES | SARS PLpro yeast | Sm TGR block | HCV inhibitor | Pf growth 48h | Pf growth 96h | HCMV inh
CC(=O)c1ccc(OCc2cc(C(=O)N3CCN(C4CCCC4)C(=O)C3)no2)cc1 | nt | nt | -16% | nt | nt | 59
COc1cc(OC)cc(-c2cc3nc(C)c(CCC(=O)Nc4ccc(C(C)=O)cc4)c(C)n3n2)c1 | nt | 7% | nt | nt | nt | ?
CCOCc1cn(CC(=O)c2ccc(Cl)cc2)c(C)nc1=N | 0% | 10% | -5% | 4.1µM* | nt | -9
O=C(CSc1ncn[nH]1)Nc1ccccc1C(=O)O | 5% | -27% | 13% | 10% | 2.9µM* | 23
CCCCN(C=O)c1c(CC)nc2ccc(C(=O)N3CCN(c4ccccc4)CC3)cn12 | nt | nt | nt | nt | nt | 34
COc1cccc(C2C(C#N)=C(N)Oc3cc(C)n(Cc4ccccn4)c(=O)c32)c1OC (stereo unspecified) | 4% | -16% | 15% | -12% | 26% | 52
O=C(Nc1cccnc1)Nc1cc(Cl)cc(Cl)c1 | -3% | 0% | ? | ? | ? | -61*
CN(C)c1ccc(/C=C/c2ccc3ccccc3[n+]2C)cc1 | -89% | 1% | 0.89µM* | 0.83µM* | ? | -99*
Cc1ccccc1Cn1nc(C)c(NC(=O)c2cc3nc(-c4ccco4)cc(C(F)(F)F)n3n2)c1C | -7% | -23% | ? | 13µM* | nt | -5
COc1cccc(NC(=S)NC(=O)c2cccnc2)c1 | 1% | 11µM* | 8% | -4% | 122% | 7
Cc1cc(O)c(C(C)C)cc1NC(=O)Nc1cc(Cl)ccc1Cl | nt | nt | -16% | nt | nt | -17
Cc1nnc2ccc(N3CCC4(CC3)OCCO4)nn12 | 1% | 9% | -11% | 4% | 24% | -62*
O=C(Nc1ccc(Cl)cc1Cl)c1cc(S(=O)(=O)N2CCN(c3ccccc3F)CC2)ccc1F | nt | 7% | nt | nt | nt | -65*
COC(=O)C1=C(O)/C(=C\c2ccc(CNC(=O)C(=O)Nc3ccc(C)cc3)o2)N=C1C | -2% | 18µM* | -2% | 37% | 17% | 18
COc1ccc2cc3cc(C(=O)NCCN4CCc5ccccc5C4)sc3nc2c1 | -2% | -9% | 11% | ? | 2.6µM* | 10
COc1cc(/C=C/C(=O)OCC(=O)NC(=O)NC(C)(C)C)ccc1O | 1% | -26% | -16% | ? | ? | ?
COc1ccc(CCn2nnnc2C(c2ccc(C)cc2)N2CCN(C)CC2)cc1OC (stereo unspecified) | 2% | -2% | 6% | ? | 9% | -2
COc1cc2c(cc1OC)C1=NC(=O)CN1C(SCc1ccccc1)=N2 | 3% | 20% | ? | 10µM* | nt | -33
CCc1ccc(NS(=O)(=O)c2c(C)nc3sc(CC)nn3c2=O)cc1 | 10% | -1% | -26% | ? | -19% | 13
COc1ccc(NC(=O)/C=C/c2ccccc2)cn1 | -30% | 4% | -14% | 72% | 51% | 10
CCOC(=O)N1CCN(C(=O)CN(c2ccccc2OC)S(=O)(=O)c2ccc(C)cc2)CC1 | 2% | -10% | 10% | ? | 12µM* | -11
O=C(N/N=C/c1ccc([N+](=O)[O-])cc1)c1cccc2cc[nH]c12 | 2% | 8% | 6% | 25% | ? | -5
